High-throughput results: PubChem, National Center for Advancing Translational Sciences (NCATS)
An excerpt weighted towards active compounds, which were near 21% of everything screened.
CHX counter = affects cycloheximide protein synthesis inhibition readout, counter-screen. cell reporter, cycloheximide protein synthesis inhibition counterscreen. max response, %. 12% of 300,000 active. AID 2314; in the data active = max response mostly above about 13%, no sharp cut-off; inactive = mostly below about 14%; note: read at 38.3 µM for the half of the compounds with a filed dose; 0% is about no effect
Sm TGR block = inhibitors of Schistosoma mansoni thioredoxin glutathione reductase. Q962Y6. Potency, µM (top dose mostly 114 µM), inactives show top-dose activity change, negative = inhibition, most hits filed as inhibitors. 3% of 360,000 active. purified TGR, DTNB reduction, TNB absorbance 405 nm; note: potency is the fitted concentration of half-maximal effect; % is set by controls: 0 for no effect and ±100 for the full control effect; nearly all actives have a fitted effect of over 60% in size
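First, TGR (20 nM dispensed) and NADPH were mixed with compound. Second, a 15 min room-temperature incubation followed. Third, further NADPH and then DTNB were added to start the reaction. Finally, TNB absorbance was monitored kinetically.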
Pf growth 48h = inhibits P. falciparum growth in the first generation, 48 h | P. falciparum luciferase growth in erythrocytes, 48 h | Potency, µM (titrated, usually from 28.7 µM), without a hit: at the top dose activity change, negative = inhibition, hits mostly inhibitors | 5.9% of 310,000 active; note: potency is the fitted concentration of half-maximal effect; % is set by controls: 0 for no effect and ±100 for the full control effect
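In quantitative HTS format, infected erythrocytes bearing luciferase-reporter parasites were treated for a single generation at 37 C. Luminescence after adding detection reagent served as the growth measure.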
NS1 function inh = inhibitors of influenza NS1 protein function; Potency, µM (highest dose often 46.1 µM), for inactives: top-dose activity, positive = more growth; 0.4% of 270,000 active; calls by dose curve; note: potency is the fitted concentration of half-maximal effect; actives are rising curves; nearly all actives have a fitted effect of over 50% in size
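Compounds were scored for reversing the slow growth caused by influenza A NS1 in S. cerevisiae, measured by optical density at 600 nm. Assay medium contained 2% galactose at pH 6.0; NS1-free yeast of the same strain were the positive control.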
Shiga inhibitor = blocks Shiga toxin action in Vero cells. Vero cells, Shiga toxin protein synthesis inhibition reporter. inhibition, % at 38.7 µM. 9.2% of 290,000 active. AID 2315; in the data active = inhibition mostly above about 28%, no sharp cut-off; inactive = mostly below about 43%; note: 0% is about no effect
Pf growth 96h = P. falciparum growth inhibition at 96 hours | Potency, µM (top dose mostly 28.7 µM), without a hit: top-dose activity change, negative = inhibition, usual class: inhibitors | AID 504834 | 6.9% of 320,000 active | P. falciparum luciferase reporter growth, 96 h; note: potency is the fitted concentration of half-maximal effect; % is set by controls: 0 for no effect and ±100 for the full control effect
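Parasite growth measured via integrated firefly luciferase reporter in P. falciparum. Infected erythrocytes at 2% hematocrit, 0.05% parasitemia final were treated 96 hours at 37 C under 5% CO2, and luminescence was read.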
* marks the source's active call; other numbers are inactive results; [ ] = remark or other dose. Unless noted, calls come from the whole dose curve; as a rule, active = well fitted curve in the direction sought with a large enough effect; inconclusive = small, poorly fitted or top-dose-only effect, or another doubt; inactive = no such curve, though single readings can be large; an effect the other way counts as inactive or inconclusive.

Results for CCN(C(=O)CSc1nc2ccccc2c(=O)n1Cc1ccc(C)cc1)C1CCS(=O)(=O)C1 (centres undefined) ?
Sm TGR block: 1%; Pf growth 48h: -2%; Pf growth 96h: inconclusive

Results for O=C(Nc1ccc(CN2CCOCC2)cc1)c1cc2ccccc2o1 ?
CHX counter: 34*; Sm TGR block: 0%; Pf growth 48h: 21%; NS1 function inh: -5%; Shiga inhibitor: 64*

How did O=C(N[C@H](C(=O)O)c1ccccc1)C1CCC(Cn2nnc3ccccc3c2=O)CC1 (some centres undefined) do in these assays?
CHX counter: -3; Sm TGR block: -3%; Pf growth 48h: 9%; NS1 function inh: -2%; Shiga inhibitor: -5; Pf growth 96h: -5%

What do the screens show for `Nc1c(-c2nc(-c3cccs3)no2)nnn1-c1cccc(Cl)c1`?
Sm TGR block: 9%

What do the screens show for `COc1ccccc1CNC(=O)CCCNC(=O)c1ccc(Cl)cc1`?
CHX counter: 8; Sm TGR block: 5%; Pf growth 48h: -5%; NS1 function inh: -10%; Shiga inhibitor: 6; Pf growth 96h: 0%

What do the screens show for `Cc1cccc(NC(=O)CSc2nc3ccccc3c(=O)n2C)c1`?
CHX counter: -1; Sm TGR block: 2%; Pf growth 48h: 15µM*; NS1 function inh: -41%; Shiga inhibitor: 2; Pf growth 96h: inconclusive

How did Cc1ccc(NC(=O)N2CCCC(C(=O)O)C2)cc1 (centres undefined) do in these assays?
CHX counter: 12; Sm TGR block: -27%; Pf growth 48h: 87%; NS1 function inh: -2%; Shiga inhibitor: 17; Pf growth 96h: 26%

What do the screens show for `Clc1ccc(NNc2ccnc3cc(Cl)ccc23)cc1`?
CHX counter: 2; Sm TGR block: 9%; Pf growth 48h: 1.7µM*; NS1 function inh: -12%; Shiga inhibitor: -8; Pf growth 96h: 1.7µM*

How did O=C(Cn1nnc(-c2ccccc2Cl)n1)N/N=C/c1ccc(-c2cccc(Cl)c2)o1 do in these assays?
CHX counter: -3; Sm TGR block: -7%; Pf growth 48h: -4%; NS1 function inh: 12%; Shiga inhibitor: -7; Pf growth 96h: 15%

What do the screens show for `Cc1ccc(NS(=O)(=O)c2c(C)[nH]c(=O)[nH]c2=O)c(C)c1`?
CHX counter: -2; Sm TGR block: -12%; Pf growth 48h: 8%; NS1 function inh: 1%; Shiga inhibitor: 3; Pf growth 96h: 27%

Results for COc1cc(C(=O)NCc2ccccc2)ccc1OC(F)F ?
CHX counter: 0; Sm TGR block: 2%; Pf growth 48h: 4%; NS1 function inh: -5%; Shiga inhibitor: -3; Pf growth 96h: inconclusive

What do the screens show for `CC1(C2CC2)NC(=O)N(CC(=O)Nc2ccccc2-c2ccccc2)C1=O` (centres undefined)?
CHX counter: -4; Sm TGR block: -2%; Pf growth 48h: 23%; Shiga inhibitor: -9; Pf growth 96h: -7%

How did CCCc1cc(=O)oc2c3c(cc(OCC(=O)NCc4ccccn4)c12)OC(C)(C)CC3 do in these assays?
CHX counter: -1; Sm TGR block: -21%; Pf growth 48h: 12µM*; NS1 function inh: -34%; Shiga inhibitor: 1; Pf growth 96h: 15µM*

Results for COc1ccc(NC(=O)c2ccc(Br)c(S(=O)(=O)N3CCOCC3)c2)cc1 ?
CHX counter: 5; Sm TGR block: 8%; Pf growth 48h: inconclusive; NS1 function inh: 3%; Shiga inhibitor: -3; Pf growth 96h: 0%

What do the screens show for `O=C(O)C(=Cc1ccc(-c2ccccc2)cc1)C(=O)O`?
NS1 function inh: -13%

How did CCS(=O)(=O)c1ccc(O)c(NC(=O)/C=C/c2ccccc2)c1 do in these assays?
CHX counter: 28*; Sm TGR block: 0%; Pf growth 48h: 37%; NS1 function inh: -3%; Shiga inhibitor: 73*; Pf growth 96h: 21%

How did O=[N+]([O-])c1cnn(-c2nc(-c3cccs3)cc(C(F)(F)F)n2)c1 do in these assays?
CHX counter: -6; Sm TGR block: 0%; Pf growth 48h: 10µM*; Shiga inhibitor: -9; Pf growth 96h: inconclusive

Results for Cc1ccc(C(=O)NCc2ccco2)cc1S(=O)(=O)N1CCCCC1 ?
CHX counter: 3; Sm TGR block: inconclusive; Pf growth 48h: inconclusive; NS1 function inh: 5%; Shiga inhibitor: -9; Pf growth 96h: 2.3µM*

Results for Cc1ccc(-c2csc(NC(=O)CSc3nc4ccccc4c(=O)n3CCCN(C)C)n2)cc1 ?
CHX counter: 14; Sm TGR block: 9%; Pf growth 48h: inconclusive; Shiga inhibitor: 21; Pf growth 96h: inconclusive

Results for CCc1cccc(NC(=O)Nc2ccc3c(c2)OCO3)c1 ?
CHX counter: 29*; Sm TGR block: 0%; Pf growth 48h: 56%; NS1 function inh: -3%; Shiga inhibitor: 47*; Pf growth 96h: inconclusive

What do the screens show for `Cc1sc2nc(CN3CCCCC3)nc(N3CCN(C(=O)c4ccco4)CC3)c2c1C`?
CHX counter: -5; Sm TGR block: -27%; Pf growth 48h: 7.4µM*; Shiga inhibitor: 20; Pf growth 96h: inconclusive

Results for Cc1c(Cl)cccc1NC(=O)CSc1nnc(CCNC(=O)OC(C)(C)C)o1 ?
CHX counter: -5; Sm TGR block: -44%; Pf growth 48h: -4%; NS1 function inh: 6%; Shiga inhibitor: -8; Pf growth 96h: 10µM*

Results for CCC(=O)N1CCc2cc(Br)cc(S(=O)(=O)N3CCCCC3CC)c21 (centres undefined) ?
CHX counter: -4; Sm TGR block: -14%; Pf growth 48h: 1µM*; NS1 function inh: 9%; Shiga inhibitor: -7; Pf growth 96h: inconclusive

Results for COC(=O)C1CCN(C(=O)c2ccc3nc(-c4cccc(OC)c4)oc3c2)CC1 ?
CHX counter: 76*; Sm TGR block: 3%; Pf growth 48h: 1%; NS1 function inh: -18%; Shiga inhibitor: 95*; Pf growth 96h: -22%

What do the screens show for `COc1ccc(CCNC(=O)Cn2cccc2C(=O)c2ccccc2)cc1OC`?
CHX counter: 0; Sm TGR block: -16%; Pf growth 48h: 3%; NS1 function inh: 1%; Shiga inhibitor: -10; Pf growth 96h: -2%

How did O=C(/C=C/N1CCOCC1)c1coc2ccccc12 do in these assays?
CHX counter: 35*; Sm TGR block: 79µM*; Pf growth 48h: 182%; NS1 function inh: -42%; Shiga inhibitor: 63*; Pf growth 96h: 190%

What do the screens show for `c1ccc(CNc2ncnc3c2ncn3C2CCCCO2)cc1` (centres undefined)?
CHX counter: 32*; Sm TGR block: 13%[11.4 µM]; NS1 function inh: -4%; Shiga inhibitor: 52; Pf growth 96h: -9%

Results for O=C(c1ccccc1Br)N(Cc1ccco1)Cc1ccco1 ?
Sm TGR block: -1%

Results for CCn1c(SCc2ccc(C#N)cc2)nnc1-c1ccc(S(=O)(=O)N2CCCCC2)cc1 ?
CHX counter: 9; Sm TGR block: 11%; Pf growth 48h: 1.5µM*; NS1 function inh: 10%; Shiga inhibitor: -1; Pf growth 96h: -2%

What do the screens show for `Cc1ccsc1/C=N\NC(=O)Cn1nnc2ccccc21`?
CHX counter: 15; Sm TGR block: 1%; Pf growth 48h: 37%; NS1 function inh: 6%; Shiga inhibitor: -1; Pf growth 96h: 300%
